We go through 14 compounds from PubChem BioAssay AID1345085 (National Center for Advancing Translational Sciences (NCATS), 2018).

Inconclusive results are not listed. Where a call stands in place of a potency, no number is given. Values without a mark were called inactive. Active and inactive are the calls of the source. Calls come from the whole dose curve; as a rule, active = well fitted cell-killing curve with a large enough effect; inconclusive = small, poorly fitted or top-dose-only effect, or effect the other way; inactive = no such curve, though single readings can be large or run the other way.
Potency is the fitted concentration of half-maximal effect.

This experiment concerns JEG-3. The experiment in a line: Confirmatory qHTS for gynecologic anti-cancer compounds from libraries of approved drugs and bioactive compounds. Note: nearly all actives have a fitted effect of over 55% in size. The settings on record: gynecologic cancer cell panel viability, ATPlite luminescence, 48 h; series mostly up to 57.6 µM. The procedure, abridged: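 ATPlite luminescence read-out of cell viability; IC50 from 11-point 1:3 titrations, 57.5 uM to 0.977 nM, 48 h compound exposure at 37 C, 5% CO2. Cells seeded at 1,000/well 16 h before dosing.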
As to `N=C(N)c1ccc(OCCCCCOc2ccc(C(=N)N)cc2)cc1`, the Potency is 3.43 µM (active).

Consider `CCCCN(CCCC)CC(O)c1cc(Cl)cc2c1-c1ccc(Cl)cc1/C2=C/c1ccc(Cl)cc1` (centres undefined), for which the Potency result was “inactive”.

For `Cc1ccccc1C(OCCN(C)C)c1ccccc1` (centres undefined), the Potency entry is “inactive”.

Take `OCc1ccc(-c2ccc(-c3ccc(CO)s3)o2)s1`: the Potency entry is “inactive”.

For the compound `NC(=O)c1cccc2cn(-c3ccc([C@@H]4CCCNC4)cc3)nc12`, the Potency result is “inactive”.

Consider `CC[C@H](Nc1ncnc2nc[nH]c12)c1nc2cccc(F)c2c(=O)n1-c1ccccc1`, for which the activity change, negative = viability loss is -0.887% [at 10.6 µM].

On to `COc1cccc2c1C(=O)c1c(O)c3c(c(O)c1C2=O)C[C@@](O)(C(=O)CO)C[C@@H]3O[C@H]1C[C@H](N)[C@H](O)[C@H](C)O1`, for which the Potency was 1.09 µM (active).

Regarding `CC(=O)NCC(=O)N1C2CCC1c1cc(Nc3ncc(C(F)(F)F)c(NC4CCC4)n3)ccc12` (centres undefined), the Potency was 19.3 µM (active).

Consider `CCCCN(CCCC)C(=O)CN1C[C@H](c2ccc3c(c2)OCO3)[C@@H](C(=O)O)[C@@H]1c1ccc(OC)cc1`, for which the Potency entry was “inactive”.

For the compound `CN(C[C@@H]1COCCO1)S(=O)(=O)Nc1ccc2ccc3ncc(-c4cnn(C)c4)cc3c(=O)c2c1`, the Potency result is “inactive”.

As for `Nc1nc(Cl)nc2c1ncn2C1OC(CO)C(O)C1F` (centres undefined), the Potency was 2.17 µM (active).

Regarding `CCCC(=O)O[C@]1(C(=O)CCl)[C@@H](C)C[C@H]2[C@@H]3CCC4=CC(=O)C=C[C@]4(C)[C@@]3(F)C(=O)C[C@@]21C`, the Potency was 10.9 µM (active).

With `Cn1cc(-c2ccc3ncc(Cc4ccc5ncccc5c4)n3n2)cn1`, the Potency result is “inactive”.

Take `Cn1cnc([N+](=O)[O-])c1Sc1ncnc2nc[nH]c12`: the Potency is 8.63 µM (active).
